Data: PubChem BioAssay (Tox21)
Inconclusive results are not listed. Activity calls are given as the source filed them. Unless noted, calls follow the shape of the dose curve; as a rule, active = well fitted curve in the direction sought with a large enough effect in the repeat runs; inconclusive = weak or mixed curves; inactive = no such curve, though single readings can be large; an effect the other way counts as inactive or inconclusive.

Experiments:
[1] = target: Thyrotropin receptor (Homo sapiens) (UniProt P16473); test: qHTS assay to identify small molecule antagonists of the thyroid stimulating hormone receptor (TSHR) signaling pathway (AID 1259385; calls by dose curve; also: nearly all actives have a fitted effect of over 20% in size)
Sequence of Thyrotropin receptor (Homo sapiens) (P16473 whole entry, looked up): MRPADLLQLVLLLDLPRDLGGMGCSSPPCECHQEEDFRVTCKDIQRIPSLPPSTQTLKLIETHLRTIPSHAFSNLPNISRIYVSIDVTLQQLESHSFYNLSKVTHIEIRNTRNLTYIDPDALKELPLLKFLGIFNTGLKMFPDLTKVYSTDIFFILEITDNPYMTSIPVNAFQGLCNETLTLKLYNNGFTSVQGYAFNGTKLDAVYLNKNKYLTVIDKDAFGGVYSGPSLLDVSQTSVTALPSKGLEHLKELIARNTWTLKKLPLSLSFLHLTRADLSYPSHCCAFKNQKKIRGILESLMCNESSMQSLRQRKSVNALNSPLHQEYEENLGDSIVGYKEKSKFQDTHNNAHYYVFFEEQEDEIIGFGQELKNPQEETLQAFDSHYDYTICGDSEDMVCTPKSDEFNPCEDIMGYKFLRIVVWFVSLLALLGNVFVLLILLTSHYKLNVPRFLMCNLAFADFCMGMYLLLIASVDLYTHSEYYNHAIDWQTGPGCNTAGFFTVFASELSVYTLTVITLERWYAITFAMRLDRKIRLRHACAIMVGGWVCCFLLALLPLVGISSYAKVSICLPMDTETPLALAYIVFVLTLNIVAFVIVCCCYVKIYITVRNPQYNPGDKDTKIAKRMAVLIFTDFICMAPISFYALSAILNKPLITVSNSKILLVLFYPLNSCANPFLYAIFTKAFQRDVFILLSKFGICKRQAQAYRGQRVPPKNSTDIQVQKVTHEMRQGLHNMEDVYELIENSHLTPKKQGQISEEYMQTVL
Outline: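 Antagonist mode: compound-treated TSHR-expressing HEK293 cells were stimulated with 1.5 ng/mL TSH (final) in presence of Ro20-1724 for 30 min at RT. HTRF cAMP detection after 1 h; each compound tested at 15 concentrations, triplicate.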

[2] = qHTS assay to identify small molecule agonists of the estrogen receptor alpha (ER-alpha) signaling pathway in the presence of an antagonist - cell viability counter screen (AID 1259386);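 also: cells exposed to compounds for 22 h at 37 °C before the viability read; nearly all actives have a fitted effect of over 30% in size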; also: potency is read from the fitted curve at half-maximal effect; as to activity change, negative = cytotoxicity: series mostly up to about 92 µM
Outline: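 Cytotoxicity was measured in parallel with the ERE-luciferase agonist screen, in the same wells. The cells were VM7Luc4E2, which endogenously express ER-alpha, and treatment was with compounds plus 10.0nM ICI-182,780 for 22hr.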

[3] = target: Progesterone receptor (Homo sapiens) (UniProt P06401); test: qHTS assay to identify small molecule agonists of the progesterone receptor (PR) signaling pathway (AID 1346784; calls by dose curve; also: nearly all actives have a fitted effect of over 30% in size)
Sequence of Progesterone receptor (Homo sapiens) (P06401 whole entry, looked up): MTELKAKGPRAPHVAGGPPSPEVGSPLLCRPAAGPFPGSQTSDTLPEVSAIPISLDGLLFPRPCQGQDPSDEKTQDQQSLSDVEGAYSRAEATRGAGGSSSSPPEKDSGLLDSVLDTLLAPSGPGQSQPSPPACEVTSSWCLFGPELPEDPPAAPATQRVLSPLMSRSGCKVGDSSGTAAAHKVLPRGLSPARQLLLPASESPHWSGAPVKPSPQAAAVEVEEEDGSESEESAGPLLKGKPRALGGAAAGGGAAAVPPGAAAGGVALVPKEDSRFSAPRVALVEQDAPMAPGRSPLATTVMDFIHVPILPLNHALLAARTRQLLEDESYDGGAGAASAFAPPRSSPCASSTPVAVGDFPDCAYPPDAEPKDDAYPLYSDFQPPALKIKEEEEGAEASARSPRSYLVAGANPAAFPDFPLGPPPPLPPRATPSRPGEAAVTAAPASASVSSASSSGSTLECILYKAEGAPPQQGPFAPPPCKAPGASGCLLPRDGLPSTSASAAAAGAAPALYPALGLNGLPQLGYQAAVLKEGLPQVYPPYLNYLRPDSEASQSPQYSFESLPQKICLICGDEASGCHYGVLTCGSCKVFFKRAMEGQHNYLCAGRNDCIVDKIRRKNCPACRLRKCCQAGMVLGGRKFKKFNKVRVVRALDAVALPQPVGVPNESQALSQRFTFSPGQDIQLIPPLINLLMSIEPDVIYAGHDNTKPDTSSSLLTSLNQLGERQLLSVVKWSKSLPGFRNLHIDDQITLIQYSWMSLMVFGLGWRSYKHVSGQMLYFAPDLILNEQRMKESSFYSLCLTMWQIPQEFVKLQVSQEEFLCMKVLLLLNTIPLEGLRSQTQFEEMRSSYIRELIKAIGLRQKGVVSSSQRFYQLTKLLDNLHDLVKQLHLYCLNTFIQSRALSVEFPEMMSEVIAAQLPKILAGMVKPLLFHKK
Outline: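 Using charcoal-stripped serum (2%) to limit endogenous steroids, PR-UAS-bla HEK 293T cells received compounds for 16 hr at 37C after 6 hr plating; beta-lactamase FRET fluorescence was recorded following 2 hr substrate loading at room temperature.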

[4] = target: Progesterone receptor (Homo sapiens) (UniProt P06401); test: qHTS assay to identify small molecule antagonists of the progesterone receptor (PR) signaling pathway (AID 1346795; active = well fitted inhibition curve with a large enough effect in the signal ratio in the repeat runs, not every such curve was filed as active; the % refers to the signal ratio)
Outline: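 Inhibition of R5020-induced (1 nM final) beta-lactamase reporter signal in PR-UAS-bla HEK293T cells was scored by FRET fluorescence after overnight (16 hr) compound treatment.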

[5] = qHTS assay to identify small molecule antagonists of the progesterone receptor (PR) signaling pathway - cell viability counter screen (AID 1346798); also: series mostly up to about 92 µM; nearly all actives have a fitted effect of over 50% in size
Outline: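 ATP content as viability readout: CellTiter-Glo luminescence, 30 min room temperature, in PR-UAS-bla HEK293T cells after 16 hr compound/R5020 treatment at 37C and 5% CO2.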

[6] = qHTS assay to identify small molecule agonists of the progesterone receptor (PR) signaling pathway - cell viability counter screen (AID 1346799; calls by dose curve; also: nearly all actives have a fitted effect of over 45% in size; also: potency is read from the fitted curve at half-maximal effect)
Outline: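 Cytotoxicity in PR-bla HEK293T cells: 16 h compound, 37C; CellTiter-Glo added post-FRET read; luminescence after 30 min RT.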

[7] = qHTS assay to identify small molecule antagonists of the TGF-beta/Smad signaling pathway - cell viability counter screen (AID 1346824); also: nearly all actives have a fitted effect of over 50% in size
Outline: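 Cytotoxicity counter-screen run in the same wells as the beta-lactamase Smad reporter read: CellTiter-Glo luminescence after 30 min at room temperature. HEK 293T SBE-bla cells had 5 hr compound exposure at 37 C with TGF-beta1 (0.25 ng/mL stock).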

[8] = qHTS assay to identify small molecule agonists of the TGF-beta/Smad signaling pathway - cell viability counter screen (AID 1346829); also: top concentration of the series differs between compounds; nearly all actives have a fitted effect of over 45% in size
Outline: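 Luminescence from CellTiter-Glo, read after a 30 min room-temperature incubation, gives cell viability of SBE-bla HEK 293T cells treated 5 hr with compounds at 37 C.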

[9] = qHTS assay to identify small molecule agonists of the TGF-beta/Smad signaling pathway (AID 1346859; active = well fitted activation curve with a large enough effect in the signal ratio in the repeat runs, not every such curve was filed as active; the % refers to the signal ratio; also: series mostly up to about 77 µM)
Outline: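 Stable Smad binding element-beta-lactamase HEK 293T cells; 5 hr compound exposure at 37 C under 5% CO2; 2 hr room-temperature substrate step; fluorescence excited at 405 nm, collected at 460 nm and 530 nm.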

[10] = target: Thyrotropin-releasing hormone receptor (Homo sapiens) (UniProt P34981); test: qHTS assay to identify small molecule antagonists of the thyrotropin-releasing hormone receptor (TRHR) signaling pathway (AID 1346877; active = well fitted inhibition curve with a large enough effect in the repeat runs, not every such curve was filed as active; also: series mostly up to about 51 µM)
Sequence of Thyrotropin-releasing hormone receptor (Homo sapiens) (P34981 whole entry, looked up): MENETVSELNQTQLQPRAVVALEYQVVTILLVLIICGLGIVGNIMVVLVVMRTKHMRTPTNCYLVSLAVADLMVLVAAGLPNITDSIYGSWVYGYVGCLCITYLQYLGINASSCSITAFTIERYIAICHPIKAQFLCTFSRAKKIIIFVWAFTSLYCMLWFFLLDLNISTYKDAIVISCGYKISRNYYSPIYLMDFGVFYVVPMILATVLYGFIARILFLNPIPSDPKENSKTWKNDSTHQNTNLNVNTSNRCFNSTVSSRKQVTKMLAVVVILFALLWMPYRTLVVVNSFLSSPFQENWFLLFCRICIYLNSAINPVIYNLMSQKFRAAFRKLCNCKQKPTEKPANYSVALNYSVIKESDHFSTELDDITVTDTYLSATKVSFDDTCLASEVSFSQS
Outline: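 Antagonism is measured as suppression of the calcium response to 1 nM TRH in TRHR-HEK293 cells that have been dye-loaded for 2 h at 37 °C after overnight plating. Each compound is tested at 15 concentrations in triplicate.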

[11] = target: Thyrotropin-releasing hormone receptor (Homo sapiens) (UniProt P34981); test: qHTS assay to identify small molecule agonists of the thyrotropin-releasing hormone receptor (TRHR) signaling pathway (AID 1346891; calls by dose curve;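 also: HEK293 cells expressing TRHR with calcium dye readout; series mostly up to about 58 µM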)
Outline: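 In 1536-format, 1500 TRHR-Hek293 cells per well grew 18 h, took up calcium dye for 2 h at 37 °C, received compound, and were read kinetically; 15-point titrations, triplicates.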

[12] = Human pregnane X receptor (PXR) small molecule agonists, qHTS cell viability counter screen (AID 1346977); also: nearly all actives have a fitted effect of over 50% in size
Outline: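 Readout is CellTiter-Fluor fluorescence from PXR-Luc HepG2 cells. Plated cells rested 5hr, then were treated with compounds for 24hr at 37C and 5% CO2, with reagent present during the last hour.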

[13] = Caspase-3/7 induction in HepG2 cells by small molecules, qHTS assay (AID 1346978); also: nearly all actives have a fitted effect of over 15% in size
Outline: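 Caspase-3/7 induction was measured by Caspase-Glo 3/7 luminescence (30 min, room temperature) after a 17 hr compound exposure of wild-type HepG2 cells seeded at 2,000 per well and pre-incubated 5 hr.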

[14] = Caspase-3/7 induction in CHO-K1 cells by small molecules, qHTS cell viability counter screen (AID 1346979); also: nearly all actives have a fitted effect of over 35% in size; also: potency is read from the fitted curve at half-maximal effect
Outline: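 To flag cytotoxic compounds, treated CHO-K1 wild-type cells were given CellTiter-Fluor at 16hr and read fluorescently after 1hr at 37C; the caspase-3/7 luminescence was measured in these same wells.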

[15] = Caspase-3/7 induction in CHO-K1 cells by small molecules, qHTS assay (AID 1346980); also: nearly all actives have a fitted effect of over 15% in size
Outline: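 Luminescent Caspase-Glo 3/7 read (30min, room temperature) quantified apoptosis induction. Cells were wild-type CHO-K1, treated with compound for 17hr at 37 C and 5% CO2.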

[16] = Caspase-3/7 induction in HepG2 cells by small molecules, qHTS cell viability counter screen (AID 1346981); also: nearly all actives have a fitted effect of over 30% in size; also: potency is read from the fitted curve at half-maximal effect; as to activity change, negative = cytotoxicity: series mostly up to about 92 µM
Outline: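 Cell viability is measured as a cytotoxicity counter screen alongside the Caspase-Glo 3/7 readout in identical wells. Wild-type HepG2 cells are treated with test compounds for 16 hr at 37 C before CellTiter-Fluor addition and a 1-hr incubation.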

[17] = target: Cytochrome P450 2D6 (Homo sapiens) (UniProt P10635); test: Cytochrome P450 Family 2 Subfamily D Member 6 (CYP2D6) small molecule antagonists: luciferase reporter qHTS assay (AID 1671196); also: nearly all actives have a fitted effect of over 50% in size; also: potency is read from the fitted curve at half-maximal effect; as to activity change, negative = inhibition: series mostly up to about 120 µM
Sequence of Cytochrome P450 2D6 (Homo sapiens) (P10635 whole entry, looked up): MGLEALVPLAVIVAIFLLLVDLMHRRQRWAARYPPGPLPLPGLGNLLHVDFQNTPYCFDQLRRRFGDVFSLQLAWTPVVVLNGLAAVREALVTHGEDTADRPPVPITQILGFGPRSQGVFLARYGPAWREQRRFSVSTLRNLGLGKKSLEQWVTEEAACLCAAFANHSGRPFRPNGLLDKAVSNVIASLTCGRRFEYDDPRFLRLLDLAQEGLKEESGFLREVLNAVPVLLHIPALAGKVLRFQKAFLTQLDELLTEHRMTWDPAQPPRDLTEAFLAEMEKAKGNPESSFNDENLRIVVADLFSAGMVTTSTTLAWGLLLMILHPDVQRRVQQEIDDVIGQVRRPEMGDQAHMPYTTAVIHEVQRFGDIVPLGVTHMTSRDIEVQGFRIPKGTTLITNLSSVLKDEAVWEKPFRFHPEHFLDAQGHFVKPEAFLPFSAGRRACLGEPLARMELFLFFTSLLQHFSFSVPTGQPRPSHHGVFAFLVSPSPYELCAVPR
Outline: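 Enzyme and proluciferin substrate were first combined with test chemical for 10 min at room temperature. Adding NADPH regeneration solution started a 1 h reaction, stopped with luciferin detection reagent and read by luminescence 20 min later.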

[18] = target: Nuclear receptor subfamily 1 group I member 2 (Homo sapiens) (UniProt O75469); test: Human pregnane X receptor (PXR) small molecule agonists, qHTS assay (AID 1346982); also: nearly all actives have a fitted effect of over 35% in size; also: potency is read from the fitted curve at half-maximal effect
Sequence of Nuclear receptor subfamily 1 group I member 2 (Homo sapiens) (O75469 whole entry, looked up): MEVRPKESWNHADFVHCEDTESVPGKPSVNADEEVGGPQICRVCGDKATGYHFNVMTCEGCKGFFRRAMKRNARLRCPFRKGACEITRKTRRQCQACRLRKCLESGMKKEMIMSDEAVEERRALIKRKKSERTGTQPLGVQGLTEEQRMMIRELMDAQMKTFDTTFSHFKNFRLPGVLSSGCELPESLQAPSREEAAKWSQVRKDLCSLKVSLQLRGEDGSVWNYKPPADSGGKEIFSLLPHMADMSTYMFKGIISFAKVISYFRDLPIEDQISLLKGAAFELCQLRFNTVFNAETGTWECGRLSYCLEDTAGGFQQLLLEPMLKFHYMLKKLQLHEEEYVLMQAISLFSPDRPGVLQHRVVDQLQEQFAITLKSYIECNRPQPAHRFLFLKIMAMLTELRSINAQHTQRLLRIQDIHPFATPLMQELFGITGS
Outline: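 Cells: HepG2 stably carrying PXR-Luc. Medium held 5% charcoal-stripped FBS. Compounds in DMSO added after 5 hr plating, incubated 24 hr, then luminescence quantified with ONE-Glo.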

[19] = target: Nuclear receptor subfamily 1 group I member 2 (Rattus norvegicus) (UniProt Q9R1A7); test: Rat pregnane X receptor (rPXR) activation by small molecules, qHTS assay (AID 1346983); conditions: rPXR luciferase reporter cells, One-Glo luminescence, 24 h; max activation: hits give high values; also: nearly all actives have a fitted effect of over 20% in size
Sequence of Nuclear receptor subfamily 1 group I member 2 (Rattus norvegicus) (Q9R1A7 whole entry, looked up): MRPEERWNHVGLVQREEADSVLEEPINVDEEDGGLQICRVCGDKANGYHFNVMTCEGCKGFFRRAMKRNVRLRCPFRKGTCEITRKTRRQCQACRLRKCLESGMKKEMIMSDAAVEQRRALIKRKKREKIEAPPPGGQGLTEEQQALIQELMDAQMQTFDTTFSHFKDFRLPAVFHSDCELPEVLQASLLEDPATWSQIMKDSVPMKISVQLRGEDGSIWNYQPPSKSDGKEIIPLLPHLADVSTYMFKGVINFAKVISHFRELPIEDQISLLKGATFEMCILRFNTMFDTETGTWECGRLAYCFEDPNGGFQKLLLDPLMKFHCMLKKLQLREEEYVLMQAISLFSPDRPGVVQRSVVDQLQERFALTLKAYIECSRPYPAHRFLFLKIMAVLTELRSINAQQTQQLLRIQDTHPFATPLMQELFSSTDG
Outline: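 Luminescent readout (One-Glo luciferase, 30 min room temperature) followed 24 hr compound treatment at 37 C of rPXR cells plated 2,000 per well and preincubated 5hr; qHTS format with compounds delivered in DMSO.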
% is scaled to controls: 0 for no effect and ±100 for the full control effect.

CCCC(=O)OCc1ccccc1
inactive: Potency [1] | Potency [2] | Potency [3] | Potency [4] | Potency [5] | Potency [6] | outcome [7] | outcome [8] | outcome [9] | outcome [10] | outcome [11] | Potency [12] | Potency [13] | Potency [14] | Potency [15] | Potency [16] | Potency [17]

CC(O)C(C)O (centres undefined)
inactive: Potency [1] | Potency [2] | Potency [3] | Potency [4] | Potency [5] | Potency [6] | outcome [7] | outcome [8] | outcome [9] | outcome [10] | outcome [11] | Potency [12] | Potency [13] | Potency [14] | Potency [15] | Potency [16] | Potency [18] | Potency [17]

CCCCCCCCCC(C)C=O (centres undefined)
inactive: Potency [1] | Potency [2] | Potency [3] | Potency [4] | Potency [5] | outcome [7] | outcome [8] | outcome [9] | outcome [10] | outcome [11] | Potency [12] | Potency [13] | Potency [14] | Potency [15] | Potency [17]
active: Potency [6] 43.3 µM | Potency [18] 48.6 µM

OCCc1ccncc1
inactive: Potency [1] | Potency [2] | Potency [3] | Potency [4] | Potency [5] | Potency [6] | outcome [7] | outcome [8] | outcome [9] | outcome [10] | outcome [11] | Potency [12] | Potency [13] | Potency [14] | Potency [15] | Potency [18]

Cc1ccc2ccccc2c1[N+](=O)[O-]
inactive: Potency [1] | Potency [2] | Potency [3] | Potency [4] | Potency [5] | Potency [6] | outcome [7] | outcome [8] | outcome [9] | outcome [10] | outcome [11] | Potency [12] | Potency [13] | Potency [14] | Potency [15] | Potency [16] | Potency [17]

O=C(O)c1cc(C(=O)O)cc([N+](=O)[O-])c1
inactive: Potency [1] | Potency [2] | Potency [3] | Potency [4] | Potency [5] | Potency [6] | outcome [7] | outcome [8] | outcome [9] | outcome [10] | outcome [11] | Potency [12] | Potency [13] | Potency [14] | Potency [15] | Potency [16] | Potency [18] | Potency [17]

CCCCCCCCNC
inactive: Potency [1] | Potency [2] | Potency [3] | Potency [4] | Potency [5] | Potency [6] | outcome [7] | outcome [8] | outcome [9] | outcome [10] | outcome [11] | Potency [12] | Potency [13] | Potency [14] | Potency [15] | Potency [18]

CC(C)=CCCC(C)C=O (centres undefined)
inactive: Potency [1] | Potency [2] | Potency [3] | Potency [4] | Potency [5] | Potency [6] | outcome [7] | outcome [8] | outcome [9] | outcome [10] | outcome [11] | Potency [12] | Potency [13] | Potency [14] | Potency [15] | Potency [16] | Potency [18] | Potency [17]

C=CC(C)CCC=C(C)C (centres undefined)
inactive: Potency [1] | Potency [2] | Potency [3] | Potency [4] | Potency [5] | Potency [6] | outcome [7] | outcome [8] | outcome [9] | outcome [10] | outcome [11] | Potency [12] | Potency [13] | Potency [14] | Potency [15] | Potency [16] | Potency [17]

COc1ccnc2c1CCCCC2S(=O)c1nc2ccccc2[nH]1 (centres undefined)
inactive: Potency [1] | Potency [2] | Potency [3] | Potency [4] | Potency [5] | Potency [6] | outcome [7] | outcome [8] | outcome [9] | outcome [10] | outcome [11] | Potency [12] | Potency [13] | Potency [14] | Potency [15] | Potency [16]
active: Potency [18] 29.8 µM | Potency [17] 0.436 µM

Nc1ncnc2c1ncn2[C@@H]1O[C@H](CO)[C@@H](O)[C@H]1O
inactive: Potency [1] | Potency [2] | Potency [3] | Potency [4] | Potency [5] | Potency [6] | outcome [7] | outcome [8] | outcome [9] | outcome [10] | outcome [11] | Potency [13] | Potency [14] | Potency [15] | Potency [16]

C=C[Si]1(C)O[Si](C)(C=C)O[Si](C)(C=C)O[Si](C)(C=C)O1 (centres undefined)
inactive: Potency [1] | Potency [2] | Potency [3] | Potency [4] | Potency [5] | Potency [6] | outcome [7] | outcome [8] | outcome [9] | outcome [10] | outcome [11] | Potency [12] | Potency [13] | Potency [14] | Potency [15] | Potency [17]

CCCCCCCCCCCCCCCCCCCl
inactive: activity change, negative = inhibition [1] 0.518% [at 8.39 µM] | activity change, negative = cytotoxicity [2] -0.0193% [at 8.39 µM] | activation [3] -0.486% [at 8.39 µM] | activity change, negative = inhibition [4] 7.9% [at 8.39 µM] | activity change, negative = cytotoxicity [5] -19.4% [at 8.39 µM] | activity change, negative = cytotoxicity [6] -1.64% [at 8.39 µM] | viability change, negative = cytotoxic [7] -4.8% [at 6.97 µM] | activity change, negative = cytotoxicity [8] 3.73% [at 6.97 µM] | activation [9] 1.95% [at 6.97 µM] | activity, negative = inhibition [10] 0.326% [at 4.65 µM] | activation [11] -0.417% [at 5.23 µM] | activity change, negative = cytotoxicity [12] -2.79% [at 8.39 µM] | caspase activation [13] 0.121% [at 8.39 µM] | activity change, negative = cytotoxicity [14] -4.93% [at 8.39 µM] | caspase-3/7 activation [15] -1.95% [at 8.39 µM] | activation [18] 17.1% [at 8.39 µM] | activity change, negative = inhibition [17] -4.65% [at 10.5 µM]

C1CCN(CN2CCCCC2)CC1
inactive: Potency [1] | Potency [2] | Potency [3] | Potency [4] | Potency [5] | Potency [6] | outcome [7] | outcome [8] | outcome [9] | outcome [10] | outcome [11] | Potency [13] | Potency [14] | Potency [15] | Potency [16] | Potency [18]

CCc1c(C)[nH]c2c1C(=O)C(CN1CCOCC1)CC2 (centres undefined)
inactive: Potency [1] | Potency [2] | Potency [3] | Potency [4] | Potency [5] | Potency [6] | outcome [7] | outcome [8] | outcome [9] | outcome [10] | outcome [11] | Potency [12] | Potency [13] | Potency [14] | Potency [15] | Potency [16] | max activation [19] -1.99%

O=c1[nH]nc(-c2ccc([N+](=O)[O-])o2)o1
inactive: Potency [1] | Potency [3] | Potency [4] | Potency [5] | Potency [6] | outcome [7] | outcome [8] | outcome [9] | outcome [10] | outcome [11] | Potency [13] | Potency [15]
active: Potency [2] 54.5 µM | Potency [14] 61.1 µM | Potency [16] 54.5 µM | Potency [18] 61.1 µM
